# This is part of a sample that, as a whole, favours compounds with a hit. Of some 83,000 tested, about 20% had one in any assay.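 Results are percent growth after 48 hours of single-concentration exposure. 100 means growth as in untreated cells, lower positive values show inhibition; negative values down to -100 show cell death.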 Active and inactive are the calls of the source. Rule for the calls: active = growth percent below 10; inactive = the rest.
# Test system: M14 melanoma
# Assay: NCI-60 one-dose screen, 48 h (100 = growth as untreated, 0 = no growth, -100 = all killed)
# Conditions: 10 µM
row,SMILES,growth
1,O=C(/C=C/c1ccco1)c1nc2ccccc2n1Cc1ccc(Br)cc1,26.2% (inactive)
2,O=C(/C=C/c1ccco1)c1nc2ccccc2n1Cc1ccc(F)cc1,88.2% (inactive)
3,COc1cc2cc(C(=O)N3C[C@@H](CCl)c4c3cc(OC(=O)N3CCN(C)[C@@H]5CSSC[C@@H]53)c3ccccc43)[nH]c2c(OC)c1OC,-79% (active)
4,C#CC[Se]C(=O)c1ccc2n[se]nc2c1,54.9% (inactive)
5,O=C(/C=C/c1ccc(Cl)cc1Cl)c1nc2ccccc2n1Cc1ccc(F)cc1,59.8% (inactive)
6,O=C(/C=C/c1ccc(Cl)cc1)c1nc2ccccc2n1Cc1ccc(Br)cc1,65.4% (inactive)
7,CCOP(=O)(OCC)C(NC(C)=O)C(=O)SCCN (stereo unspecified),106% (inactive)
8,COc1cc2cc(C(=O)N3C[C@@H](CCl)c4c3cc(OC(=O)N3CCN(C)[C@@H]5CSSC[C@H]53)c3ccccc43)[nH]c2c(OC)c1OC,-76.2% (active)
9,COc1ccc2cc([C@H](C)C(=O)[Se]CCC#N)ccc2c1,-63.9% (active)
10,CC12OOC(C)(OO1)C2CCC(=O)OCCNc1ccnc2cc(Cl)ccc12 (stereo unspecified),14.6% (inactive)
11,CC(C)N=C([Se])NC(=O)c1cccs1,8.28% (active)
12,Cc1ccc2[nH]c(=S)n(-c3ccc(F)cc3)c(=O)c2c1,100% (inactive)
13,CCOC(=O)C1=C(Nc2ccccc2)C(=O)OC12C(=O)Nc1ccccc12 (stereo unspecified),105% (inactive)
14,CC12CCC3(CCC(=O)NCCCNc4ccnc5cc(Cl)ccc45)[C@@](C)(OO[C@]3(C)O1)O2,-2.43% (active)
15,CC[C@]12C=CCN3CC[C@@]4(c5ccc(OC)cc5N(C)[C@H]4[C@@](O)(C(=O)OC)[C@@H]1OC(=O)CCCC[P+](C1CCCCC1)(C1CCCCC1)C1CCCCC1)[C@@H]32,-83.5% (active)
16,CC(=O)Oc1ccccc1C(=O)[Se]C(=NC(C)C)NC(C)C,-92.7% (active)

row,SMILES,growth
1,COCCOCCOCCOc1ccc(-n2cc(CCCN(CCNc3ccnc4cc(Cl)ccc34)C(=O)CCC(=O)O[C@@H]3O[C@@H]4OC5(C)CC[C@H]6[C@H](C)CC[C@@H]([C@H]3C)[C@@]46OO5)nn2)cc1,34.8% (inactive)
2,C[C@H]1[C@@H](CC(=O)N[C@@H](Cc2coc3ccccc23)B(O)O)O[C@@H]2OC3(C)CC[C@H]4[C@H](C)CC[C@@H]1[C@@]24OO3,-44% (active)
3,COP(=O)(CC(F)(F)C(F)(F)F)OC,-65.3% (active)
4,CC12OOC(C)(OO1)C2CCC(=O)NCCNc1ccnc2cc(Cl)ccc12 (stereo unspecified),105% (inactive)
5,CC[C@]12C=CCN3CC[C@@]4(c5ccc(OC)cc5N(C)[C@H]4[C@@](O)(C(=O)OC)[C@@H]1OC(=O)CCC[P+](c1ccc(C)cc1)(c1ccc(C)cc1)c1ccc(C)cc1)[C@@H]32,-85.3% (active)
6,CC(C)N=C([Se])NC(=O)c1ccccc1,-65.2% (active)
7,CC[C@]12C=CCN3CC[C@@]4(c5ccc(OC)cc5N(C)[C@H]4[C@@](O)(C(=O)OC)[C@@H]1OC(=O)CCC[P+](C1CCCCC1)(C1CCCCC1)C1CCCCC1)[C@@H]32,-78% (active)
8,CC1=C(COCCOC(=O)c2ccc(S(=O)(=O)F)cc2)C2=C(C)C3(CC3)[C@@](C)(O)C(=O)C2=C1,11.1% (inactive)
9,CC[C@]12C=CCN3CC[C@@]4(c5ccc(OC)cc5N(C)[C@H]4[C@@](O)(C(=O)OC)[C@@H]1OC(=O)CCCC[P+](c1ccc(OC)cc1)(c1ccc(OC)cc1)c1ccc(OC)cc1)[C@@H]32,-89.8% (active)
10,CC1=C(CCC=NNC(N)=O)C2=C(C)C3(CC3)[C@@](C)(O)C(=O)C2=C1,-35.8% (active)
11,CC[C@@]12CC(C(=O)OC)=C3Nc4cc5c(cc4[C@@]34CCN(C[C@H]3O[C@H]31)[C@@H]24)[C@@H]1[C@H](O5)[C@@H](O)[C@@]2(CC)CC(C(=O)OC)=C3Nc4cc(OC)ccc4[C@@]34CCN1[C@@H]24,28.7% (inactive)
12,CCOP(=O)(CC(F)(F)C(F)(F)F)OCC,-53.3% (active)
13,CC1=C2C(=C[C@@](C)(COP(=O)(Oc3ccccc3)Oc3ccccc3)[C@@H]2O)C(=O)[C@@](C)(O)C12CC2,-22.9% (active)
14,CC(=O)Oc1ccccc1C(=O)NC([Se])=NC1CCCCC1,20.7% (inactive)
15,C[C@H]1[C@H](OC(=O)CCC(=O)N(CCCc2cn(-c3ccc(CN4CCOCC4)cc3)nn2)CCNc2ccnc3cc(Cl)ccc23)O[C@@H]2OC3(C)CC[C@H]4[C@H](C)CC[C@@H]1[C@@]24OO3,-66.3% (active)

# From PubChem BioAssay (NCI)
